Experiments:
[1] = test system: Botulinum neurotoxin type F light chain protease (Clostridium botulinum); assay: Botulinum neurotoxin type F light chain protease inhibition, multiplex microsphere flow cytometry, validation set (AID 588459); conditions: multiplex microsphere protease substrate cleavage assay, at 10 µM, active compounds read high
[2] = target: Botulinum neurotoxin type A (Clostridium botulinum) (UniProt P0DPI0); assay: BoNT/A light chain protease inhibitors, biochemical, multiplex microsphere flow cytometry, validation set (AID 588460); conditions: at 10 µM, active compounds read high
[3] = target: Lethal factor (Bacillus anthracis) (UniProt P15917); assay: Lethal factor protease inhibitors, Bacillus anthracis, multiplex microsphere cleavage assay, validation set (AID 588461); conditions: flow cytometry, at 10 µM, active compounds read high

Measured: inhibition

Lethal factor (Bacillus anthracis), sequence (P15917 whole entry, looked up): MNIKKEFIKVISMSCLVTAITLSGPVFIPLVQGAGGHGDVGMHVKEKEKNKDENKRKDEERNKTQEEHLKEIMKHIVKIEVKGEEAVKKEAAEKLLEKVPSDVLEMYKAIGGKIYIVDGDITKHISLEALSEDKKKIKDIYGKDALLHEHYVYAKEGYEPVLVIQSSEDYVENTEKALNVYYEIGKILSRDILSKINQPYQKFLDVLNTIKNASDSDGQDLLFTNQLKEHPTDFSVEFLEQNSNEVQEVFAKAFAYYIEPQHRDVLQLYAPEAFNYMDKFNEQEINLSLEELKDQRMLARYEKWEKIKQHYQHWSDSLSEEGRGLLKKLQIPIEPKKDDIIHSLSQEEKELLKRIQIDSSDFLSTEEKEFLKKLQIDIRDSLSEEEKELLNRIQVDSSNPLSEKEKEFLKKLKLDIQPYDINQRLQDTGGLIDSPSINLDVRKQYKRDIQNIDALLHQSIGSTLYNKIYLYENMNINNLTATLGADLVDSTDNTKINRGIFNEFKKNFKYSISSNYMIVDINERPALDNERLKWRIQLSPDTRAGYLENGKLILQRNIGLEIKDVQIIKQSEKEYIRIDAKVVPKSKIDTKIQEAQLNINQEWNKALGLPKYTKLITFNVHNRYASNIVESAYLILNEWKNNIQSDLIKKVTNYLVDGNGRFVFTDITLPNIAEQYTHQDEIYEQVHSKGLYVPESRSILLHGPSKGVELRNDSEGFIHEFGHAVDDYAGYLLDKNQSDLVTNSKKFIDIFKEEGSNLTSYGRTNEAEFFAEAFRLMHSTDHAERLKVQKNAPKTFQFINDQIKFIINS
Botulinum neurotoxin type A (Clostridium botulinum), sequence (P0DPI0 whole entry, looked up): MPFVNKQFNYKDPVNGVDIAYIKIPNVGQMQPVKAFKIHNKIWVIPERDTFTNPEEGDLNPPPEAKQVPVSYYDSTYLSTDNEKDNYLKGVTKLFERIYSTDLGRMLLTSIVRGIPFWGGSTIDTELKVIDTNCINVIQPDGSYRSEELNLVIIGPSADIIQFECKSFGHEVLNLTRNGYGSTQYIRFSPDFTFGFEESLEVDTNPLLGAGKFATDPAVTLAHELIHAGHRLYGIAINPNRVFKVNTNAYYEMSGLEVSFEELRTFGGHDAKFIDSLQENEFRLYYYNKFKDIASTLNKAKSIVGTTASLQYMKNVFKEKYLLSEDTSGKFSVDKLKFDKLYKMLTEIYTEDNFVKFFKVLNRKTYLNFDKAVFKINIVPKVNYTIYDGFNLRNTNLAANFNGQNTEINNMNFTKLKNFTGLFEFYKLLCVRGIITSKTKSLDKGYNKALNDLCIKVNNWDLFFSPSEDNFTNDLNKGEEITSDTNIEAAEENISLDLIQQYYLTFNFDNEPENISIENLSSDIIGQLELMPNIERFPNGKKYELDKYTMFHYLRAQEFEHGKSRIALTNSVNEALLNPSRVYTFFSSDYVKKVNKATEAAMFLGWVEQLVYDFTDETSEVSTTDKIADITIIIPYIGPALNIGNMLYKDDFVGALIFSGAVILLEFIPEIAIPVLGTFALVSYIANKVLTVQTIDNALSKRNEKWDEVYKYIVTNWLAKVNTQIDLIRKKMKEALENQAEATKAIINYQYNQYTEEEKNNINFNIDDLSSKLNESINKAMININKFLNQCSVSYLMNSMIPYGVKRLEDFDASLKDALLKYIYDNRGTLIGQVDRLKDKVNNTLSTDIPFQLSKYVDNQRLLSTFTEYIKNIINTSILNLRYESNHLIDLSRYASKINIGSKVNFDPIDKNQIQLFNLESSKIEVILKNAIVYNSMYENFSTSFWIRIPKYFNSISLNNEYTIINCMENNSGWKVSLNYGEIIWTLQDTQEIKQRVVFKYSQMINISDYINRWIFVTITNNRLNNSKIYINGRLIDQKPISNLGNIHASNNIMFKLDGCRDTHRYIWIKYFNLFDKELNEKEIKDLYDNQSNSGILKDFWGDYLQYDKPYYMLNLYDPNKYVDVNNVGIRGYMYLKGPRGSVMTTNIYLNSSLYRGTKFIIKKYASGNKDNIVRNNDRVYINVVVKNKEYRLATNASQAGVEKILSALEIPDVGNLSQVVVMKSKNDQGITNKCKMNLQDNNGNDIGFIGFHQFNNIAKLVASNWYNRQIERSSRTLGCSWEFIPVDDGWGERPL

COc1cc(CNCCc2ccccc2F)ccc1OCC(=O)N1CCCCC1
inactive: [1] 5.4% | [2] -0.1% | [3] 1%

C=CCC1(Cl)C(=O)C(Cl)=C(N2CCOCC2)C1(OC)OC (stereo unspecified)
inactive: [1] -1.2% | [2] -1.2% | [3] 0%

O=C(/C=C/c1ccco1)NCc1ccc2c(c1)OCO2
inactive: [1] -2.9% | [2] -0.4% | [3] 6.8%

C[C@]12CC[C@@H]3c4ccc(O)cc4CC[C@H]3[C@@H]1C[C@@H](O)[C@@H]2O[C@@H]1O[C@H](C(=O)O)[C@@H](O)[C@H](O)[C@H]1O
inactive: [1] -1.9% | [2] 0.2% | [3] -6.5%

COc1cccc(=O)c2c(C)n(CC(=O)c3ccccc3)c(C)c12
inactive: [1] -4.4% | [2] 0.1% | [3] -9.8%

CO[C@H]1C=CO[C@@]2(C)Oc3c(C)c(O)c4c(O)c(c(C=NN5CCN(C)CC5)c(O)c4c3C2=O)NC(=O)C(C)=CC=C[C@H](C)[C@H](O)[C@@H](C)[C@@H](O)[C@@H](C)[C@H](OC(C)=O)[C@@H]1C
inactive: [1] -7.2% | [2] 0.5% | [3] -7.3%

Cc1ccc(OCc2nc(-c3cccnc3)no2)cc1C
inactive: [1] -0.8% | [2] 0.4% | [3] -6.5%

Cc1coc2cc3oc(=O)c(CCC(=O)O)c(C)c3cc12
inactive: [1] 3.6% | [2] -2% | [3] -2.2%

CC(C)Cn1c(=S)[nH]c2cc(C(=O)O)ccc2c1=O
inactive: [1] -4.3% | [2] -0.4% | [3] -0.6%

O=C1c2ccccc2C(=O)C1c1ccccc1
inactive: [1] -2.6% | [2] 0.2% | [3] 9.8%

CCOCc1cc(C)[nH]c(=O)c1C#N
inactive: [1] -0.2% | [2] 2.8% | [3] 2%

C=C(C)[C@@H]1CC=C(CN2CCC(N3CCC(C(=O)N4CCCC4)CC3)CC2)CC1
inactive: [1] 7.8% | [2] 0.8% | [3] -0.3%

CCOc1ccc(CC2c3cc(OCC)c(OCC)cc3CCN2C(=O)CN2CCN(C)CC2)cc1OCC (stereo unspecified)
inactive: [1] -5.9% | [2] -1.4% | [3] 7.9%

CCOC(=O)C1(CCCc2ccccc2)CCN(C2CCN(C(C)=O)CC2)CC1
inactive: [1] 0.1% | [2] 1.4% | [3] -6.4%

Cn1c2ccc(CC(=O)O)cc2c2cc(CC(=O)O)ccc21
inactive: [1] 2.2% | [2] -0.6% | [3] 7.2%

O=c1[nH]c(=O)n([C@H]2C[C@H](O)[C@@H](CO)O2)cc1C(F)(F)F
inactive: [1] -1% | [2] 0% | [3] 3.3%

COc1ccc(O)c(N)c1
inactive: [1] -8.6% | [2] -3.6% | [3] -19.6%

C/C(=N\NC(=O)c1ccccc1[N+](=O)[O-])c1ccc(Br)s1
inactive: [1] 1.5% | [2] 1.6% | [3] 5.5%

COc1ccc(NC(=O)C2C(=O)N(CCO)C3(C)CC2c2ccccc2O3)cc1 (stereo unspecified)
inactive: [1] 0.1% | [2] 1.3% | [3] -1.3%

C[C@]12CC[C@@H]3c4ccc(O)cc4CC[C@H]3[C@@H]1CCC2=O
inactive: [1] 1.3% | [2] -2.2% | [3] -3.8%

O=C1CCCN1C(=O)CCC(=O)N1CCCC1=O
inactive: [1] -1.4% | [2] 0.3% | [3] -2.8%

CC(C)C(CCN1C(=O)CCC1=O)C1CCOC(C)(C)C1 (stereo unspecified)
inactive: [1] 3% | [2] 0.5% | [3] 0.7%

CC(C)(C)C(=O)NC(=S)NNC(=O)c1ccncc1
inactive: [1] 8.3% | [2] 2.9% | [3] -3.3%

O=C(c1ccc(Cl)cc1)C1CCCN(C(=O)/C=C/c2ccccn2)C1 (stereo unspecified)
inactive: [1] 2.6% | [2] -0.7% | [3] 6%

O=Cc1ccc(OC(=O)c2cccnc2)cc1
inactive: [1] 0.2% | [2] -0.7% | [3] -3.8%

CC(=O)CC(c1ccc([N+](=O)[O-])cc1)c1c(O)c2ccccc2oc1=O (stereo unspecified)
inactive: [1] 0.7% | [2] 0.2% | [3] -1.2%

COc1cccc(CC2CC(=O)N(c3ccc4c(C)cc(=O)oc4c3)C2=O)c1 (stereo unspecified)
inactive: [1] 3.1% | [2] -0.1% | [3] 4.1%

Reference: PubChem BioAssay
